Measurements taken from PubChem BioAssay AID652039 (The Scripps Research Institute Molecular Screening Center, 2013).
The campaign covered roughly 370,000 compounds. About 3,300 (0.89%) were called active. This is one part of a sample in which actives are shown more often than they occur. Values without a mark were called inactive.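 The calls were made as follows: active = activation above the mean of all tested compounds plus 3 SD, computed per campaign excluding outliers beyond control limits (cut at about 13% in these data); inactive = the rest.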

What follows are compounds tested against Kallikrein-7 (Homo sapiens) (UniProt P49862) (assay: proKLK7 zymogen activators, primary screen, biochemical, fluorescence intensity (AID 652039)). Settings: purified proKLK7, EDANS-DABCYL substrate fluorescence; at 7 µM; active compounds read high; 100% is mature enzyme control, 0% vehicle.
Kallikrein-7 (Homo sapiens), sequence (P49862 whole entry, looked up): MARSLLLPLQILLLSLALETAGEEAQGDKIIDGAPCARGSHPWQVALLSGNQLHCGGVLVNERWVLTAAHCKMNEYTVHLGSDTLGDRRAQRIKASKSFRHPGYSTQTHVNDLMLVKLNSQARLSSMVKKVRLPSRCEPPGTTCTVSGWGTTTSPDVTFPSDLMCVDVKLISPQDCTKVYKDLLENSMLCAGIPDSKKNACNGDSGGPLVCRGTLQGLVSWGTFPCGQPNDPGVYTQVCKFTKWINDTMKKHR

Row | SMILES | activation
1 | CC(=O)Oc1ccc2c(C)c(CC(C)O)c(=O)oc2c1 (stereo unspecified) | 57.1% (active)
2 | COc1ccc(CCNC(=O)COc2cc(C)cc3oc(=O)c(C)c(C)c23)cc1OC | -0.02%
3 | Cc1ccc(C(=O)N(Cc2ccccn2)CC2CCCO2)cc1 (stereo unspecified) | -0.88%
4 | O=C(CCl)NC1CCCCN(Cc2cccc(C(F)(F)F)c2)C1=O (stereo unspecified) | -0.51%
5 | COc1ccnc(NC(=S)N2CCN(c3ncc(C(F)(F)F)cc3Cl)CC2)c1 | 0.32%
6 | Cc1nc2ccccc2cc1O | 41.8% (active)
7 | COc1cccc(NC(=O)COc2cc(C)cc3oc(=O)cc(C)c23)c1 | -0.24%
8 | CC1CCN(c2oc(-c3ccccc3F)nc2C#N)CC1 | -0.12%
9 | CN(C)[C@H]1CCN(c2cccc3c2S(=O)(=O)N2CC[C@H](C2)O3)C1 | 0.28%
10 | CCOC(=O)[C@]12CCCC=C1N(Cc1ccc(OC)cc1)C(=O)[C@@H]2CC(=O)NCc1cccs1 | -0.38%
11 | COc1ccc(Cn2ccc3ccc(-c4ccc5ccn(Cc6ccccc6C)c5c4)cc32)cc1 | -0.6%
12 | COc1cc2c(cc1OC)C(C(C)C)=NC(C)(C)C2 | 85.2% (active)
13 | CC(C)(C)C(=O)Nc1ccc(-c2cn3cccnc3n2)cc1 | 65.9% (active)
14 | C[C@H](C(=O)N(C)c1ccccc1)[C@@H](O)c1ccc2ccccc2c1 | -0.85%
15 | O=C(Nc1ccccc1)N1CCN(Cc2nc3ccccc3c(=O)[nH]2)CC1 | 0.5%
16 | O=C1OCCN1C(=O)[C@H]1[C@H](c2ccc(Cl)cc2)C(c2cccc(Cl)c2)=NN1c1ccc(Br)cc1 | -322%
17 | Cc1cc2nc3c(=O)[nH]c(=O)nc-3n(C[C@H](O)[C@H](O)[C@H](O)CO)c2cc1C | -49.4%
18 | C=CCN1C(=O)[C@@H](CC(=O)N2CCN(C(=O)c3ccco3)CC2)[C@]2(C(=O)OC)CCCCC=C12 | 0.64%
19 | C=CCN1C(C(=O)OC)CN(Cc2cn(Cc3ccccc3)nn2)CCS1(=O)=O (stereo unspecified) | 0.39%
20 | CCOC(=O)[C@]12CCCC3=C1N(CCC3)C(=O)[C@@H](CC(=O)N1CCSCC1)C2 | -0.2%
21 | CCS(=O)(=O)Nc1cc(C(=O)OC)ccc1C(=O)OC | 21.6% (active)
22 | COc1cccc(-c2nnc(N(C)C(=O)c3ccno3)s2)c1 | 0.14%

Row | SMILES | activation
23 | Cc1cc(NS(=O)(=O)c2ccc(NC(=O)CSc3nnc(SCc4ccc(F)cc4)s3)cc2)nc(C)n1 | -0.24%
24 | O=c1[nH]c(CN2CCOCC2)nc2scc(-c3ccccc3)c12 | -0.59%
25 | COC[C@@H]1CCCN1c1ccc2c(c1)O[C@H](C)CCN(C1CC1)S2(=O)=O | -0.36%
26 | C=CCn1c(SCC(N)=O)nnc1-c1ccccc1OC | -0.28%
27 | COC(=O)C1=NN(c2ccccc2)C2C(=O)N(c3ccccc3OC)C(=O)C12 (stereo unspecified) | 20.8% (active)
28 | CC(=O)C1(C(=O)Nc2nccs2)CC(c2ccccc2C(F)(F)F)=NO1 (stereo unspecified) | 1.07%
29 | NC(N)=Nc1nc(-c2ccccc2)c2cc(Cl)ccc2n1 | 14.3% (active)
30 | CC(CCN1CCC(C(O)(c2ccccc2)c2ccccc2)CC1)Oc1ccc(C(F)(F)F)cc1 (stereo unspecified) | -0.17%
31 | COc1cccc(N2CCN(CC(=O)N(C)Cc3ccc(F)cc3)CC2)c1 | 0.13%
32 | COc1cccc2cc(S(=O)(=O)c3ccc(C)cc3)/c(=N/NS(=O)(=O)c3ccc(C)cc3)oc12 | 0.14%
33 | CCn1c(SCC(C)=O)nc2sc3c(c2c1=O)CCCC3 | 0.36%
34 | COc1ccc(N2CCN(C(=O)CSc3nnc4ncccn34)CC2)cc1 | 0.11%
35 | Cc1coc2c1c(C)cc1oc(=O)c(CC(=O)NCC(=O)N[C@H](C(=O)O)C(C)C)c(C)c12 | 21.3% (active)
36 | C=C(C)C#CC(Cc1ccccc1)N(CC1CC1)/C(N)=N/C(=O)OCc1ccccc1 (stereo unspecified) | -0.43%
37 | Cc1cc(C(=O)OCC(=O)Nc2nccs2)c2ccccc2n1 | -2.12%
38 | COc1ccccc1-n1c(C)nc2cc(C(=O)NCc3ccc4c(c3)OCO4)ccc21 | 0.53%
39 | CC(=O)Nc1ccc(S(=O)(=O)Nc2ccc(-c3ccc4nnc(C)n4n3)cc2)cc1 | 0.05%
40 | COC(=O)C[C@@H]1CC[C@H]2[C@@H](COc3ccc(NS(=O)(=O)CC(F)(F)F)cc3C(=O)N2C)O1 | -0.11%
41 | C=CCN1C(=O)[C@H](CC(=O)N2CCN(C(=O)OCC)CC2)[C@@]2(C(=O)OCC)CCCC=C12 | -0.4%
42 | Cn1cccc1C(=O)NC(=O)COC(=O)Cc1coc2ccc3ccccc3c12 | -3.37%
43 | COc1ccc(-c2cc3ccc(OCc4nn[nH]n4)cc3oc2=O)cc1 | 75.6% (active)
44 | Cc1ccccc1CN1CCCCC(NC(=O)Nc2ccccc2F)C1=O (stereo unspecified) | 0.62%

Row | SMILES | activation
45 | COc1ccc(C2=CC(c3cccc(OC)c3)n3nnnc3N2)cc1 (stereo unspecified) | 42.3% (active)
46 | Cc1nc2cccnc2nc1C | -0.19%
47 | Cc1ccccc1CS(=O)(=O)Cc1ccc(C(=O)Nc2ccc(Cl)cc2)o1 | 3.6%
48 | CN(C(=O)c1ccccc1)c1nccnc1C#N | -0.08%
49 | O=C(Nc1nncs1)c1ccccc1NS(=O)(=O)c1cccs1 | 16.3% (active)
50 | Cc1c(C)c2c(OCC(=O)N[C@@H](C(=O)O)c3ccccc3)cc3c(c2oc1=O)CCC(C)(C)O3 | 39.6% (active)
51 | C=CCN1C(=O)[C@@H](CC(=O)NCC2CCCCC2)[C@]2(C(=O)OC)CCCCC=C12 | 0.16%
52 | CC(C)CCNc1nc(N2CCCC2)c2c(c1C#N)CCN(C)C2 | -0.46%
53 | Cc1ccc(CSc2nnc(SCC(=O)NN=Cc3cc(Br)ccc3F)s2)cc1 | -0.39%
54 | Cc1nc(SCC(=O)NC2CCCCC2C)c(C#N)c(C)c1C (stereo unspecified) | -0.08%
55 | CN(CCNC(=O)c1cc2c(-c3ccccc3F)nn(C)c2s1)C1CCCCC1 | -1.03%
56 | CCC(NC(=O)C1C2C=CC3(CN(Cc4ccccc4)C(=O)C13)O2)c1ccccc1 (stereo unspecified) | -0.29%
57 | O=C(CSc1nc2ccccc2s1)N=Nc1c(O)[nH]c2ccccc12 | 0.68%
58 | COc1ccccc1NC(=O)C(C)OC(=O)c1ccc(-n2cnnn2)cc1 (stereo unspecified) | -0.16%
59 | c1csc(-c2nnc(SCc3nc4ccccc4[nH]3)o2)c1 | 1.12%
60 | CCOC(=O)N1CCN(C(=O)C[C@@H]2C(=O)N(CCc3ccc(Cl)cc3)C3=CCCC[C@]32C(=O)OCC)CC1 | 0.7%
61 | COc1cc(/C=C/C(=O)Nc2ccc(OC)c(S(=O)(=O)N3CCOCC3)c2)ccc1OCC#N | 40.2% (active)
62 | O=C(Nc1ccc(Br)cc1)OCCN1C(=O)CCC12CCC(c1ccccc1)CC2 (stereo unspecified) | 0.49%
63 | COc1ccc(-c2cc3n(n2)CCc2nc4ccccc4n2-3)cc1 | 0.02%
64 | COc1ccc2c3c(c(=O)oc2c1OCC(=O)C(C)(C)C)CCCC3 | 2.75%
65 | O=C(/C=C/c1ccc2c(c1)OCCO2)c1ccc(O)cc1 | 17.6% (active)
66 | CCOC(=O)[C@]12CCCC3=C1N(CCC3)C(=O)[C@@H](CC(=O)NCC13CC4CC(CC(C4)C1)C3)C2 | 0.33%

Row | SMILES | activation
67 | Cn1nc(-c2ccc(Cl)cc2)c2cc(C(=O)NCc3ccco3)sc21 | -17.3%
68 | COc1ccc(-c2ccnc(SCC(=O)N3CCOCC3)n2)cc1 | 0.01%
69 | O=S1(=O)c2c(NCc3ccco3)cccc2Oc2ccccc2CN1Cc1cn(Cc2cccc(C(F)(F)F)c2)nn1 | -9.73%
70 | O=C(NC1CCCCN(Cc2ccc(Cl)cc2)C1=O)c1ccc(Br)cc1 (stereo unspecified) | -0.15%
71 | COc1ccc(-n2c(COc3ccccc3)nnc2SCC(=O)Nc2ccc3c(c2)OCO3)cc1 | 0.59%
72 | COc1ccccc1NC(=O)C1=C(C)Nc2nnnn2C1c1cccc(Br)c1 (stereo unspecified) | 0.58%
73 | CCN(CC)CCCNC(=O)c1cc2c(=O)[nH]c3ccc(C)cc3c2s1 | 23.3% (active)
74 | CCCCCCN1CCS(=O)(=O)N(Cc2ccc(C(F)(F)F)cc2)C(C(=O)OC)C1 (stereo unspecified) | 0.5%
75 | COc1ccccc1C(=O)Nn1c(-c2cccs2)nc2ccccc2c1=O | -0.4%
76 | COc1ccccc1C(=O)NC1CCCCN(C(C)C)C1=O (stereo unspecified) | 0.9%
77 | O=C(C1CCCN1S(=O)(=O)c1ccccc1)N1CCc2ccccc2C1 (stereo unspecified) | -0.08%
78 | Cc1ccc(-c2nnc(SCC(=O)Nc3ccc(Oc4ccccc4)cc3)n2Cc2ccco2)cc1 | -0.21%
79 | CCOCCCNC(=O)c1cn(CC(C)C)c(=O)c2c1c1ccccc1n2C | -1.85%
80 | Cc1cc(=O)oc2c1ccc1ccccc12 | -3.76%
81 | COc1ccc(CCNC(=O)c2cc3sccc3n2C)cc1OC | -0.31%
82 | CCCN(CC(=O)NC(=O)NC1CCCCC1)CC(=O)Nc1cc(Cl)ccc1Cl | 24.4% (active)
83 | O=C(Oc1ccccc1)Oc1ccc2c(c1)oc(=O)c1ccccc12 | -0.49%
84 | CCCCc1cc(=O)oc2cc(C)cc(OCc3nn[nH]n3)c12 | 12.8% (active)
85 | CN(CC(=O)NCCc1ccccn1)S(=O)(=O)c1ccc(Cl)cc1 | 0.31%
86 | CN1C(C(=O)NCc2ccco2)CC2Cn3c(nc4ccccc43)C21 (stereo unspecified) | 0.06%
